# Where “and” joins values, the source holds several entries; their conditions need not be identical. Equal entries are not always repeated. Unmarked numbers belong to inactive results. Results filed as inconclusive are left out. Calls of active or inactive are those of the source. Calls follow the shape of the dose curve; as a rule, active = well fitted curve in the direction sought with a large enough effect; inconclusive = small, poorly fitted or top-dose-only effect, or another doubt; inactive = no such curve, though single readings can be large; an effect the other way counts as inactive or inconclusive.
# What was measured:
# [1] = molecular target: Glutathione peroxidase 1 (Homo sapiens) (UniProt P07203); assay: Primary qHTS Assay for Inhibitors of Recombinant Selenoprotein Glutathione Peroxidase 1 (GPX1) (AID 1845191); also: nearly all actives have a fitted effect of over 65% in size
# Sequence of Glutathione peroxidase 1 (Homo sapiens) (P07203 whole entry, looked up): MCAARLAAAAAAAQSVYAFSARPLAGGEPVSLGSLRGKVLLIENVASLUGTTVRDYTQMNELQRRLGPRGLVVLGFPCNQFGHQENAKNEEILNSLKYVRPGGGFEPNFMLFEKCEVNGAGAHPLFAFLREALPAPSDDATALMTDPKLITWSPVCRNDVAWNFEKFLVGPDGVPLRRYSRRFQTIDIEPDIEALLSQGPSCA
# Summary of the method: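 GR-coupled readout: NADPH consumption tracked by fluorescence, ex 340/em 450 nm, at t=0 and after 15 min at RT. Final mix 10 nM GPX1, 1 mM GSH, 0.5 mM CHP, 0.5 mM NADPH, 100 nM GR, 0.01% BSA, following 30 min enzyme–compound preincubation.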
# [2] = molecular target: Phospholipid hydroperoxide glutathione peroxidase GPX4 (Homo sapiens) (UniProt P36969); assay: Primary qHTS Assay for Inhibitors of Recombinant Selenoprotein Glutathione Peroxidase 4 (GPX4) (AID 1845192); also: nearly all actives have a fitted effect of over 65% in size; also: potency is read from the fitted curve at half-maximal effect; as to activity change, negative = inhibition: series mostly up to about 50 µM; % is scaled to controls: 0 for no effect and ±100 for the full control effect
# Sequence of Phospholipid hydroperoxide glutathione peroxidase GPX4 (Homo sapiens) (P36969 whole entry, looked up): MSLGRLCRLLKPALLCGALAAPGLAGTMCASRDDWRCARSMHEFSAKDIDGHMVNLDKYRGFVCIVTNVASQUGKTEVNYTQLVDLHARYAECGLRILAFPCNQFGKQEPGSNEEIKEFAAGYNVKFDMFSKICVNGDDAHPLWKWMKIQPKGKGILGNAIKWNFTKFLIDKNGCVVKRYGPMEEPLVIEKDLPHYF
# Summary of the method: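 Steps: GPX4 plus compound, 30 min RT; add GR/GSH/NADPH master mix; start with cumene hydroperoxide; read 340/450 nm fluorescence at 0 and 15 min. Finals were 200 nM GPX4, 1 mM GSH, 0.5 mM CHP, 0.5 mM NADPH, 100 nM GR.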
# [3] = molecular target: Luciferin 4-monooxygenase (Photinus pyralis) (UniProt P08659); assay: Primary firefly luciferase (FLuc) qHTS assay for identification of artifact compounds. (AID 1845220); also: nearly all actives have a fitted effect of over 60% in size; also: potency is read from the fitted curve at half-maximal effect;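 as to activity change, negative = inhibition: series mostly up to about 54 µM; plate controls were DMSO vehicle for no effect and no enzyme for full effect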
# Summary of the method: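 Titrated compounds were incubated 15 min at RT, protected from light, with luciferin and ATP at 10 uM; reaction started with 10 nM FLuc, luminescence imaged at 5 min, and concentration-response fitted by Hill equation.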
# [4] = Primary fluorescence-based thiol-reactive (MSTI) qHTS assay for identification of artifact compounds. (AID 1845221); also: nearly all actives have a fitted effect of over 65% in size; also: potency is read from the fitted curve at half-maximal effect
# Summary of the method: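 A multi-concentration qHTS design tested compounds against 4 uM MSTI, pH 7.4 phosphate-buffered saline. Plates were protected from light for 1 h at room temperature before imaging fluorescence.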
# [5] = Primary redox qHTS assay for identification of artifact compounds. (AID 1845223)
# Summary of the method: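 Redox-cycling detection via DTT (250 uM final) oxidation coupled to Amplex Red (25 uM)/HRP (250 mU/mL) in HBSS. 15 min preincubation plus 30 min after DTT, room temperature. Ex/Em 525/598 nm; 4-parameter Hill fit against DMSO and 10 uM DA3003.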
# [6] = Quantitative High-Throughput drug screen in 47 multiple myeloma cell lines against the NCATS MIPE library collection: FR4_PLB cell viability assay (AID 1918924; also: potency is read from the fitted curve at half-maximal effect; nearly all actives have a fitted effect of over 35% in size)
# Summary of the method: (§1)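 We plated 500 myeloma cells per well, pinned in MIPE 4.0 compounds, and incubated for 48 hours at 37C. ATP was then quantified with CellTiter-Glo, with DMSO and media-only wells defining 100% and 0%.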
# [7] = Quantitative High-Throughput drug screen in 47 multiple myeloma cell lines against the NCATS MIPE library collection: Delta47_JCRB cell viability assay (AID 1918925; also: nearly all actives have a fitted effect of over 45% in size; also: potency is read from the fitted curve at half-maximal effect)
# Summary of the method: (§2)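 qHTS of the MIPE 4.0 collection: 500 myeloma cells/well, 48 h drug exposure at 37C in 5% CO2, then CellTiter-Glo for 5 min at room temperature before luminescence reading.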
# [8] = Quantitative High-Throughput drug screen in 47 multiple myeloma cell lines against the NCATS MIPE library collection: EJM_DSMZ cell viability assay (AID 1918926; also: potency is read from the fitted curve at half-maximal effect; nearly all actives have a fitted effect of over 30% in size)
# Summary of the method: as §2
# [9] = Quantitative High-Throughput drug screen in 47 multiple myeloma cell lines against the NCATS MIPE library collection: ARP1_JJKsccF8 cell viability assay (AID 1918928; also: potency is read from the fitted curve at half-maximal effect; nearly all actives have a fitted effect of over 40% in size)
# Summary of the method: (§3)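 Cell viability inhibition in this qHTS is measured via ATP content (CellTiter-Glo) after 48 h drug exposure at 37 °C. Wells hold 500 cells; DMSO-treated wells define 100% and medium-only wells 0%.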
# [10] = Quantitative High-Throughput drug screen in 47 multiple myeloma cell lines against the NCATS MIPE library collection: ARD_JJKsccE7 cell viability assay (AID 1918929; also: potency is read from the fitted curve at half-maximal effect)
# Summary of the method: as §2
# [11] = Quantitative High-Throughput drug screen in 47 multiple myeloma cell lines against the NCATS MIPE library collection: KMM1_JCRB cell viability assay (AID 1918960); also: nearly all actives have a fitted effect of over 30% in size; also: potency is read from the fitted curve at half-maximal effect
# Summary of the method: as §3
# [12] = Quantitative High-Throughput drug screen in 47 multiple myeloma cell lines against the NCATS MIPE library collection: Karpas620_DSMZ cell viability assay (AID 1918959); also: nearly all actives have a fitted effect of over 30% in size; also: potency is read from the fitted curve at half-maximal effect
# Summary of the method: as §1
# [13] = Quantitative High-Throughput drug screen in 47 multiple myeloma cell lines against the NCATS MIPE library collection: AMO1_DSMZ cell viability assay (AID 1918927; also: potency is read from the fitted curve at half-maximal effect; nearly all actives have a fitted effect of over 30% in size)
# Summary of the method: as §2
# [14] = test system: Nanoluciferase (engineered Oplophorus gracilirostris luciferase); assay: Primary Nanoluciferase (NLuc) qHTS assay for identification of artifact compounds. (AID 1845222);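 also: NLuc secreted into diluted conditioned medium of S16 cells; series mostly up to about 54 µM; 0% = DMSO and -100% = no enzyme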
# Summary of the method: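 qHTS format, against NLuc in S16 cell-conditioned medium. Nano-Glo substrate 1:100 was added after 15 min at room temperature. Luminescence was taken after a further 5 min.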
Compound,Potency [1],"activity change, negative = inhibition [2]",Potency [3],Potency [4],Potency [5],Potency [6],Potency [7],Potency [8],Potency [9],Potency [10],Potency [11],Potency [2],Potency [12],Potency [13],Potency [14]
O=C(CCCCCCC(=O)Nc1ccc([C@H]2O[C@@H](CSc3nc(-c4ccccc4)c(-c4ccccc4)o3)C[C@@H](c3ccc(CO)cc3)O2)cc1)NO,inactive,-22.8% [at 9.73 µM],inactive,inactive,inactive,11.8 µM (active),11.8 µM (active),13.2 µM (active),10.5 µM (active),inactive,inactive,,,,
Cc1c(NC(=O)OC[C@@H]2COCCN2)cn2ncnc(Nc3ccc4c(cnn4Cc4cccc(F)c4)c3)c12,inactive,,inactive,inactive,inactive,1.32 µM (active),0.833 µM (active),,,11.8 µM (active),14.8 µM (active),inactive,18.7 µM (active),,
C[C@@H]1COC(Nc2ccc3ncnc(Nc4ccc(OCc5nccs5)c(Cl)c4)c3c2)=N1,inactive,,19 µM (active),inactive,inactive,16.6 µM (active),2.64 µM (active),1.05 µM (active),,4.18 µM (active),10.5 µM (active),inactive,14.8 µM (active),4.69 µM (active),
OCc1ccc(-c2ccc(-c3ccc(CO)s3)o2)s1,inactive,,1.31 µM (active),2.6 µM (active),inactive,,20.9 µM (active),11.8 µM (active),18.7 µM (active),,inactive,inactive,inactive,,
CN(C)CC(C)(C)CNc1nn2c(-c3ccccc3)nnc2cc1C1CCC1,inactive,,inactive,inactive,inactive,,13.2 µM (active),,,inactive,,inactive,14.8 µM (active),2.96 µM (active),
Cc1cc(Nc2ncnc3ccc(-c4ccc(CNCCS(C)(=O)=O)o4)cc23)ccc1Oc1ccn2ncnc2c1,inactive,,inactive,inactive,inactive,18.7 µM (active),1.66 µM (active),20.9 µM (active),11.8 µM (active),,1.18 µM (active),inactive,5.26 µM (active),0.935 µM (active),
Fc1cc(-c2cccc3ncc(-c4cnn(C5CCNCC5)c4)nc23)cc(F)c1CN1CCOCC1,inactive,,inactive,inactive,,18.7 µM (active),7.43 µM (active),20.9 µM (active),16.6 µM (active),,inactive,inactive,,,inactive
CN(C1CCc2c(c3ccccc3n2CC(=O)O)C1)S(=O)(=O)c1ccc(F)cc1 (configuration not stated),inactive,,inactive,2.67 µM (active) and 2.12 µM (active),inactive,,,11.8 µM (active),,,2.35 µM (active),inactive,2.96 µM (active),2.64 µM (active),
COc1cccc(-c2ccc(NC(=O)C3=C(C(=O)O)CCC3)c(F)c2)c1,inactive,,5.36 µM (active),inactive,inactive,,inactive,,16.6 µM (active),,,inactive,inactive,6.62 µM (active),
Cc1ccc(C(=O)Nc2cccc(C(F)(F)F)c2)cc1-c1ccc2nc(NCCN3CCOCC3)ncc2c1,inactive,,inactive,inactive,inactive,10.5 µM (active),13.2 µM (active),16.6 µM (active),8.33 µM (active),2.64 µM (active),,inactive,2.64 µM (active),,
Cc1[nH]nc2ccc(-c3cncc(OC[C@@H](N)Cc4ccccc4)c3)cc12,inactive,,inactive,,inactive,4.18 µM (active),0.526 µM (active),1.87 µM (active),4.69 µM (active),2.09 µM (active),1.32 µM (active),inactive,,0.935 µM (active),inactive
CNC(=O)c1cc(Oc2ccc(NC(=O)Nc3cc(C(C)(C)C)nn3-c3ccc4ncccc4c3)c(F)c2)ccn1,inactive,,inactive,,,4.69 µM (active),5.9 µM (active),,8.33 µM (active),9.35 µM (active),16.6 µM (active),inactive,23.5 µM (active),,inactive
C#Cc1cccc(Nc2ncnc3cc(OC)c(OCCCCCCC(=O)NO)cc23)c1,inactive,,inactive,,inactive,0.0743 µM (active),0.0662 µM (active),,0.118 µM (active),,0.0526 µM (active),inactive,0.0743 µM (active),0.0526 µM (active),inactive
CC1(C)CCC(c2ccc(Cl)cc2)=C(CN2CCN(c3ccc(C(=O)NS(=O)(=O)c4ccc(N[C@H](CCN5CCOCC5)CSc5ccccc5)c(S(=O)(=O)C(F)(F)F)c4)cc3)CC2)C1,inactive,,inactive,,inactive,,7.43 µM (active),8.33 µM (active),13.2 µM (active),,1.87 µM (active),10.1 µM (active),0.0187 µM (active),3.72 µM (active),inactive

# Source: PubChem BioAssay (NCATS)
